Measurements as given in PubChem BioAssay (NCATS).
Inconclusive results are not listed. The source made the active and inactive calls. Calls follow the shape of the dose curve; as a rule, active = well fitted cell-killing curve with a large enough effect; inconclusive = small, poorly fitted or top-dose-only effect, or effect the other way; inactive = no such curve, though single readings can be large or run the other way.

Experiment: Quantitative High-Throughput drug screen in 47 multiple myeloma cell lines against the NCATS MIPE library collection: OCIMY5_PLB cell viability assay (AID 1918988); also: nearly all actives have a fitted effect of over 65% in size
Conditions: OCI-MY5 myeloma viability, ATP luminescence, 48 h; series mostly up to 45.8 µM
Text: PI: Beverly A. Mock Ph.D.
Laboratory of Cancer Biology and Genetics,
Center for Cancer Research, National Cancer Institute,
National Institute of Health, Bethesda, Maryland
Drug resistance and disease progression are common in multiple myeloma (MM) patients, underscoring the need for new therapeutic combinations. […] We hypothesized that effective combinations would reduce MYC expression and enhance p16 activity. […] These preclinical data identify potentially useful drug combinations for evaluation in drug-resistant MM and reveal potential mechanisms of combined drug sensitivity.
Described herein is the primary MIPE qHTS used to cherrypick compounds. Validated compounds were then further tested for potential synergistic activiy.
[1] Peat TJ, Gaikwad SM, Dubois W, Gyabaah-Kessie N, Zhang S, Gorjifard S, Phyo Z, Andres M, Hughitt VK, Simpson RM, Miller MA, Girvin AT, Taylor A, Williams D, D'Antonio N, Zhang Y, Rajagopalan A, Flietner E, Wilson K, Zhang X, Shinn P, Klumpp-Thomas C, McKnight C, Itkin Z, Chen L, Kazandijian D, Zhang J, Michalowski AM, Simmons JK, Keats J, Thomas CJ, Mock BA. Drug combinations identified by high-throughput screening promote cell cycle transition and upregulate Smad pathways in myeloma. Cancer Lett. 2023 Aug 1;568:216284. doi: 10.1016/j.canlet.2023.216284. Epub 2023 Jun 24. PMID: 37356470; PMCID: PMC10408729.
SEQUENCE No. (e.g., 1, 2, 3, etc.); […] (e.g., Cells, Incubation, Reagent, etc.); VALUE and DESCRIPTION.
1; Cells; 5 uL; white, solid bottom 1536-well Greiner assay plate.
2; Compounds; 23 nL; Kalypsis pin tool (Wako USA) equipped with a 1536-well pin head to transfer to the assay plates.
3; Incubation; 48 hours; 37C incubation.
4; Reagent;5uL; CellTiter Glo (Promega).
5; Detector; 425V; Luminescence; Viewlux PerkinElmer.
NOTES (numbers refer to Sequence numbers above)
1. The cell-based screening methods employed in this study were like those previously published. Briefly, the corresponding myeloma cell lines were screened in 1,536-well plates with 500 cells, 5-uL per well for inhibition of cell viability (assessed by measuring ATP levels with CellTiterGlo).
2. NCATS MIPE 4.0 library of approved and investigational drugs were added using the Kalypsis pin tool. Wells treated with DMSO only for 100% viability and media only for 0% viability were used as controls.
3. The assay plates were covered and incubated for 48 hours in a 37C, 5% CO2 incubator with controlled humidity.
4. After 48 hours, CellTilter-GloTM luminescent substrate mix (Promega) reagent was added to the assay plate and plates we incubated for 5 min at room temperature.
5. Signal was measured as median relative luminescence units on a ViewLux (PerkinElmer) multiplate reader.
[1] Heske CM, Davis MI, Baumgart JT, Wilson K, Gormally MV, Chen L, Zhang X, Ceribelli M, Duveau DY, Guha R, Ferrer M, Arnaldez FI, Ji J, Tran HL, Zhang Y, Mendoza A, Helman LJ, Thomas CJ. Matrix Screen Identifies Synergistic Combination of PARP Inhibitors and Nicotinamide Phosphoribosyltransferase (NAMPT) Inhibitors in Ewing Sarcoma. Clin Cancer Res. 2017 Dec 1;23(23):7301-7311. doi: 10.1158/1078-0432.CCR-17-1121. Epub 2017 Sep 12. PMID: 28899971; PMCID: PMC6636827.
Potency is read from the fitted curve at half-maximal effect.

Structure (SMILES)	Potency
CC(C)(C)[C@]1(O)C[C@@H]2OC(=O)C[C@@]23C(=O)O[C@@H]2OC(=O)[C@H](O)C213 (stereo not given in full)	inactive
CN1CCN(c2ccc([N+](=O)[O-])c3no[n+]([O-])c23)CC1	16600 nM (active)
CCN1C[C@]2(OC(=O)c3ccccc3NC(C)=O)CC[C@H](OC)[C@@]34[C@H]5CC6[C@@H](OC)C[C@](O)(C(C[C@@H]23)[C@@H]14)[C@@]5(O)[C@@H]6OC	inactive
CCCCCC[C@H]1C(=O)O[C@H](C)[C@H](NC(=O)c2cccc(NC=O)c2O)C(=O)O[C@@H](C)[C@@H]1OC(=O)CC(C)C	66.2 nM (active)
CO[C@H]1CCC(O[C@H]2C[C@H]([C@]3(C)CC[C@]4(C[C@H](O)[C@@H](C)[C@@H]([C@@H](C)C=C(C)C(=O)[C@H](C)C[C@H](C)C(=O)O)O4)O3)O[C@]3(O[C@@H]([C@H]4O[C@@](O)(CO)[C@H](C)C[C@H]4C)C[C@H]3C)[C@H]2C)O[C@H]1C (stereo not given in full)	132 nM (active)
CC=C(C)C(=O)N[C@@H](c1ccccc1)[C@@H](O)C(=O)O[C@H]1C[C@@]2(O)[C@@H](OC(=O)c3ccccc3)[C@@H]3[C@]4(OC(C)=O)CO[C@@H]4C[C@H](O)[C@@]3(C)C(=O)[C@H](OC(C)=O)C(=C1C)C2(C)C	inactive
c1ccc2c(CN3CCNCC3)cccc2c1	inactive
CC(N[C@H]1C[C@H]1c1ccccc1)c1ccc2c(c1)OCCO2 (stereo not given in full)	2960 nM (active)
COc1ccc(C(=O)c2c(C)n(CCN3CCOCC3)c3cc(I)ccc23)cc1	9350 nM (active)
CCc1c(C(=O)C(N)=O)c2c(OCC(=O)O)cccc2n1Cc1ccccc1	inactive
C[C@H]1CCCC=CC2C[C@H](O)C[C@@H]2[C@H](O)C=CC(=O)O1 (stereo not given in full)	inactive
CC[C@@H]1[C@@H](C)O[C@@](O)([C@@H](C)[C@H](O)[C@H](C)[C@H]2OC(=O)C=CC=C[C@@H](C)[C@@H]([C@@H](C)[C@@H](O)[C@H](C)[C@@]3(O)C[C@H](O[C@H]4C[C@H](O)[C@H](O)[C@H](C)O4)[C@H](CC)[C@@H](C)O3)OC(=O)C=CC=C[C@@H]2C)C[C@H]1O[C@H]1C[C@H](O)[C@H](O)[C@H](C)O1	372 nM (active)
COc1cc([C@@H]2c3cc4c(cc3[C@@H](O)C3COC(=O)C32)OCO4)cc(OC)c1O (stereo not given in full)	10.5 nM (active)
O=C(Oc1ccc([N+](=O)[O-])cc1)N1CCN(Cc2cccc(Oc3ccccc3)c2)CC1	inactive
CC(=O)O[C@@]12CO[C@H]1C[C@H](O)[C@@]1(C)C(=O)[C@H](O)C3=C(C)[C@@H](O)C[C@@](O)([C@@H](OC(=O)c4ccccc4)[C@@H]21)C3(C)C	1480 nM (active)
COC[C@H]1OC(=O)c2coc3c2[C@@]1(C)C1=C(C3=O)[C@@H]2CC[C@H](O)[C@@]2(C)C[C@@H]1OC(C)=O	10500 nM (active)
CC[C@@]1(O)C(=O)OCc2c1cc1n(c2=O)Cc2cc3ccccc3nc2-1	166 nM (active)
Cc1[nH]nc2ccc(-c3cncc(OC[C@@H](N)Cc4c[nH]c5ccccc45)c3)cc12	833 nM (active)
O=C(Oc1ccc([N+](=O)[O-])cc1)N1CCC(C(O)(c2ccc3c(c2)OCO3)c2ccc3c(c2)OCO3)CC1	inactive
CCOC(=O)Nc1ccc(NCc2ccc(F)cc2)cc1N	inactive

Structure (SMILES)	Potency
C[C@@]12OC(=O)[C@]1([C@@H](O)[C@@H]1C=CCCC1)NC(=O)[C@H]2CCCl	4.7 nM (active)
Cc1ccccc1-n1c(Cn2ncc3c(N)ncnc32)nc2cccc(C)c2c1=O	4180 nM (active)
O=[N+]([O-])c1ncc[nH]1	29600 nM (active)
O=C(Nc1ccncc1)C(=O)c1cn(Cc2ccc(Cl)cc2)c2ccccc12	37.2 nM (active)
COC1=C[C@@H]2[C@@H]3Cc4ccc(OC)c(O)c4[C@]2(CCN3C)CC1=O	1660 nM (active)
CC(=Cc1csc(C)n1)[C@@H]1C[C@H]2O[C@@H]2CCC[C@H](C)[C@@H](O)[C@@H](C)C(=O)C(C)(C)[C@@H](O)CC(=O)O1	inactive
C[C@]12Cc3cn[nH]c3C[C@@H]1CC[C@@H]1[C@H]2CC[C@@]2(C)[C@H]1CC[C@]2(C)O	13200 nM (active)
CC(C)[C@]12O[C@@H]1[C@@H]1O[C@]13[C@]1(O[C@H]1C[C@@H]1C4=C(CC[C@@]13C)C(=O)OC4)[C@H]2O	inactive
CCOC(=O)c1cncn1[C@H](C)c1ccccc1	inactive
CC[C@H]1C=CC=CC[C@@H](C)[C@H](O)[C@@](C)(O)C(=O)[C@@H](C)[C@H](O)[C@@H](C)C(=O)[C@@H](C)[C@H](O)[C@@H](C)C=CC(=O)O[C@@H]2[C@@H](C)[C@H](CC1)O[C@]1(CC[C@H](C)[C@H](C[C@@H](C)O)O1)[C@H]2C	1.7 nM (active)
Cc1c(C(=O)Nc2cccc(C(F)(F)F)c2)cc(-c2ccccc2)n1CCCN1CCOCC1	16600 nM (active)
COc1ccc(N(C(=O)Oc2c(C)cccc2C)c2ccnc(Nc3ccc(N4CCN(C)CC4)cc3)n2)c(OC)c1	1180 nM (active)
C=C[C@@H]1CN2CCC1C[C@@H]2[C@@H](O)c1ccnc2ccccc12 (stereo not given in full)	20900 nM (active)
COCC1(CO)C(=O)C2CCN1CC2 (stereo not given)	2640 nM (active)
C[C@@H]1CC[C@@]2(OC1)O[C@H]1C[C@H]3[C@@H]4CC=C5C[C@@H](O[C@@H]6O[C@H](CO)[C@@H](O[C@@H]7O[C@@H](C)[C@H](O)[C@@H](O)[C@@H]7O)[C@H](O)[C@@H]6O[C@@H]6O[C@@H](C)[C@H](O)[C@@H](O)[C@@H]6O)CC[C@]5(C)[C@@H]4CC[C@]3(C)[C@@H]1[C@H]2C	1660 nM (active)
CCNC(=O)C[C@@H]1N=C(c2ccc(Cl)cc2)c2cc(OC)ccc2-n2c(C)nnc21	209 nM (active)
C[C@@H]1O[C@@H](O[C@@H]2C=C3CC[C@@H]4[C@@H](CC[C@]5(C)[C@H](c6ccc(=O)oc6)CC[C@@]45O)[C@@]3(C)CC2)[C@H](O)[C@H](O)[C@H]1O	13.2 nM (active)
CC(C)N[C@@H]1CCn2c(=O)[nH]c3cccc(c32)[C@@H]1O	118 nM (active)
CC(C)(O)C=CC(=O)[C@](C)(O)[C@H]1[C@H](O)C[C@]2(C)[C@@H]3CC=C4[C@@H](C=C(O)C(=O)C4(C)C)[C@]3(C)C(=O)C[C@@]12C	46.9 nM (active)
CSCC[C@@H](NC(=O)[C@@H](Cc1ccccc1)NC(=O)CNC(=O)CNC(=O)[C@@H](N)Cc1ccc(O)cc1)C(=O)O	inactive
